Here are results for 20 compounds from PubChem BioAssay (EPA / NIEHS).

Inconclusive results are not listed. Active and inactive are the calls of the source. How the source made its calls: active means hit-call score of the fitted dose curve at least 0.9, where 1 is the maximum; inconclusive means response in the unintended direction; inactive means score below 0.9.

Broadly, the AC50 is the midpoint of the concentration-response curve, whichever way the signal moves.

The assay deals with Estrogen receptor (Homo sapiens) + Estrogen receptor beta (Homo sapiens) (UniProt P03372+Q92731). Description: OT_ER_ERaERb_0480: Odyssey Thera (OT) 8-hour HEK293T Protein-Complementation Assay for Estrogen Receptor-alpha/-beta Heterodimer (AID 2283352). As for the experimental part: OT_ER_ERaERb_0480 is a cell-based assay that uses HEK293T, a human kidney cell line, with measurements taken at 8 hours after chemical dosing in a 384-well plate.OT_ER_ERaERb_0480 is one of one assay component(s) measured or calculated from the OT_ER_ERaERb_0480 assay. It is designed to make measurements of protein fragment complementation, a form of binding reporter, as detected with fluorescence intensity signals by Protein-fragment Complementation technology.Data from the assay component OT_ER_ERaERb_0480 was analyzed into 1 assay endpoint. This assay endpoint, OT_ER_ERaERb_0480, was analyzed in the positive analysis fitting direction relative to DMSO as the negative control and baseline of activity. Using a type of binding reporter, measures of receptor for gain-of-signal activity can be used to understand the binding at the pathway-level as they relate to the gene ESR1 and ESR2. Furthermore, this assay endpoint can be referred to as a primary readout, because the performed assay has only produced 1 assay endpoint. To generalize the intended target to other relatable targets, this assay endpoint is annotated to the nuclear receptor intended target family, where the subfamily is steroidal.
Chain of Estrogen receptor (Homo sapiens) + Estrogen receptor beta (Homo sapiens) (P03372 whole entry, looked up, the tested form may be a part): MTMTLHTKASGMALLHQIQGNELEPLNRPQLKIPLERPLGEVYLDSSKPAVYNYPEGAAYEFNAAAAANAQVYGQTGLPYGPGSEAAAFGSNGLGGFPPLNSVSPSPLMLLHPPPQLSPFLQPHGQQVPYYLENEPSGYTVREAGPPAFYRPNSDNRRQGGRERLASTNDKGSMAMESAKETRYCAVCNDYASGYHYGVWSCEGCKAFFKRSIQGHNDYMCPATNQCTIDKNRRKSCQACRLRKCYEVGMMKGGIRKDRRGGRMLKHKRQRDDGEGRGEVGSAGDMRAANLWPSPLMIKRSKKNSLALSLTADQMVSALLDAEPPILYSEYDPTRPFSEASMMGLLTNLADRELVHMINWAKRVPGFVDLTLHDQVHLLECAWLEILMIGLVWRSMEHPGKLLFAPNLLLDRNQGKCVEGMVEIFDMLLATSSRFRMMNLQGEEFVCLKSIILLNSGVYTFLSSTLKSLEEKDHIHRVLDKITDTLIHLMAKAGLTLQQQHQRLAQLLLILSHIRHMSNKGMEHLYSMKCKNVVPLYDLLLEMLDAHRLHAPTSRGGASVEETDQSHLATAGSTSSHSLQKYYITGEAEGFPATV
Chain of Estrogen receptor (Homo sapiens) + Estrogen receptor beta (Homo sapiens) (Q92731 whole entry, looked up, the tested form may be a part): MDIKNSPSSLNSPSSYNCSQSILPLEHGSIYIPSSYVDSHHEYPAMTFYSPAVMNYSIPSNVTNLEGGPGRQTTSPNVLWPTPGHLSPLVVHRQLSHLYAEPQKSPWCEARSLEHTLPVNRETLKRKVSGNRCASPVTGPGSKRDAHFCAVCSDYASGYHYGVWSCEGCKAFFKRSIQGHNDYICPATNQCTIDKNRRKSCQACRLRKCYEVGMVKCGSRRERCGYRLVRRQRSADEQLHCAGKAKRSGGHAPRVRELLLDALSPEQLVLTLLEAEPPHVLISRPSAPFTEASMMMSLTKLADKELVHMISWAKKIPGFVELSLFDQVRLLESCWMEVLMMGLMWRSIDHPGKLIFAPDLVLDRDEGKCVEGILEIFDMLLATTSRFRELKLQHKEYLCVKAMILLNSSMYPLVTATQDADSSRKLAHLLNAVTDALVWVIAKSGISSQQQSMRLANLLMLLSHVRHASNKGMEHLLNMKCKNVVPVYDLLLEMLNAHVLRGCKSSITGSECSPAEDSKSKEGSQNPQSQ
Protein-fragment complementation assay, or PCA, is a method for the identification and quantification of protein-protein interactions. In the PCA, the proteins of interest ("bait" and "prey") are each covalently linked to fragments of a third protein (e.g. DHFR, which acts as a "reporter"). Interaction between the bait and the prey proteins brings the fragments of the reporter protein in close proximity to allow them to form a functional reporter protein whose activity can be measured. […] Fluorescent signal in the basal state of the assay is very low and is primarily punctuate and cytoplasmic. Modulation of this assay is quantified as an increase in mean fluorescence intensity in the nucleus (for agonists) or in the nucleus and cytoplasm (antagonists) relative to vehicle controls, and can be quantified on a high content imaging device or a laser scanning cytometer. The latter instrument is favored for this assay because of the rapid mode of data acquisition, the ability to acquire data from the entire cell population in a well (as opposed to a fraction of the well on the high content devices) and the larger dynamic range typically achieved with this instrument. To assess sensitivity of the ER alpha/ER beta LBD assay to ligand, cells were treated with the ER agonist 17- beta-estradiol (E2) in 10-point concentration- response format for 8 hours and monitored response on a laser scanning plate cytometer (Acumen eX3; TTP Lab Tech).
For `CC(C)=CC1C(C(=O)OCc2cccc(Oc3ccccc3)c2)C1(C)C` (stereo not given), the result was inactive.

As for `CCCCCCCCCCCCN(C)C`, the outcome was inactive.

With `CCOCn1c(-c2ccc(Cl)cc2)c(C#N)c(Br)c1C(F)(F)F`, the AC50 is 16.9 µM (active).

As to `O=CCCl`, the outcome was inactive.

With `O=C(NC(=O)c1c(F)cccc1F)Nc1ccc(Cl)cc1`, the result was inactive.

For the compound `O=C(NC(=O)c1c(F)cccc1F)Nc1cc(Cl)c(OC(F)(F)C(F)C(F)(F)F)cc1Cl` (stereo not given), the outcome was inactive.

As to `Oc1c(Br)cc(Br)cc1Br`, the result was inactive.

For the compound `O=S1(=O)OC(c2cc(Br)c(O)c(Br)c2)(c2cc(Br)c(O)c(Br)c2)c2ccccc21`, the AC50 was 15.2 µM (active).

Turning to `CC(C)N(C(=O)CCl)c1ccccc1`, the outcome was inactive.

As for `CNC(=O)O/N=C/C(C)(C)S(C)(=O)=O`, the result was inactive.

On to `CC(=Cc1ccccc1)[N+](=O)[O-]`, for which the outcome was inactive.

With `N#CCC#N`, the result was inactive.

In the case of `N#CCCC(Br)(C#N)CBr` (stereo not given), the result was inactive.

In the case of `CCCSP(=S)(OCC)Oc1ccc(SC)cc1` (stereo not given), the AC50 is 22.7 µM (active).

With `CCC[CH2][Sn]([Cl])([Cl])[CH2]CCC`, the result was inactive.

Turning to `Cc1cc(Cl)ccc1OC(C)C(=O)O` (stereo not given), the outcome was inactive.

In the case of `O=C(O)COc1ccc(Cl)cc1`, the result was inactive.

For the compound `CC(O)(CS(=O)(=O)c1ccc(F)cc1)C(=O)Nc1ccc(C#N)c(C(F)(F)F)c1` (stereo not given), the outcome was inactive.

`CCOc1ccc(N)cc1`: the result was inactive.

`CCN(CCO)CCO`: the result was inactive.
